Laboratory results: PubChem BioAssay AID624414 (National Center for Advancing Translational Sciences (NCATS), 2012)
Among all 410,000 compounds or so, about 480 (0.12%) were called active. The list comes from a sample in which actives are over-represented; it also holds similar structures and randomly drawn compounds. Values without a mark were called inactive. Rule as the data show it: active = activation above about 50%; inconclusive = mostly about 30% to 49%; inactive = weaker than that.

Molecular target: Mucolipin-1 (Homo sapiens) (UniProt Q9GZU1)
Assay: qHTS for Agonists of the Human Mucolipin Transient Receptor Potential 1 (TRPML1); also: 0% is about no effect
Settings: TRPML1-expressing cells, Ca2+ dye fluorescence, FDSS; stronger effect = higher value
Excerpt: Mutations of human Mucolipin transient receptor potential 1 (TRPML1) cause type IV mucolipidosis (ML4), a devastating neurodegenerative disease in young children. […] Currently, there is no treatment for ML4. […] Under physiological conditions, TRPMLs regulate membrane trafficking by transducing information about PI(3,5)P2 levels into changes in juxtaorganellar Ca2+, thereby triggering membrane fusion/fission events in the late endocytic pathways (endolysosomal trafficking). In addition, TRPML1 mediates release of Fe2+ from late endosomes and lysosomes, which is essential for cellular iron metabolism. Thus, impaired ion (Ca2+ and Fe2+) homeostasis underlies lysosomal dysfunction and ML4 phenotypes. In ML4 cells, the problem is twofold. First, defective Ca2+-dependent membrane trafficking due to TRPML1-deficiency causes accumulation of lipids and other bio-materials in the lysosome. The second strike comes from the lysosomal iron overload (due to impairment of TRPML1's Fe2+ conductivity), which converts the accumulated materials into the nondegradable (resistant to lysosomal degradation) lipofuscin (also called aging pigment) in the lysosome. Lipofuscin accumulation dramatically compromises the functions of lysosomes.
Niemann-Pick type C (NPC) disease is another lysosome storage disease (LSD) with severe neurodegeneration during the childhood. Currently, there is no cure for NPC. […] Thus, TRPML1 is likely to be an essential regulator of lysosome ion homeostasis. We specifically hypothesize that stimulating TRPML1's Fe2+/Ca2+ channel activity in the lysosome using synthetic agonists can alleviate neurodegeneration associated with ML4 or NPC.
To this end, a high throughput screen was developed in a miniaturized format to screen against the Molecular Libraries Small Molecule Repository (MLSMR) to find small molecules that act either as inhibitors or agonist against the TRPML1 channel.
NIH Chemical Genomics Center [NCGC]
NIH Molecular Libraries Probe Centers Network [MLPCN]
Assay Submitter (PI): Haoxing Xu, University of Michigan Ann Arbor
TRPML1-DL cells are dissociated from flasks, counted and, brought up to a density of 500,000 cells per mL of media containing a 1X Tet inducer. Using a Multidrop Combi, 3uL of this cell solution is dispensed to each well of a 1536 TC treated, black, clear bottom hi base plate for a final cell density of 1,500 cells per well. The assay plates are incubated overnight (approximately 16 hours) at 37 degrees C and 5% CO2. Using a Multidrop Combi, 2uL of ABD Ca8 no wash dye plus quencher is added to each well. The assay plates incubate at room temperature in the dark for 45-90 minutes. The assay plate is read on the FDSS using the following protocol: 10 second baseline read, 23nL of compounds and controls are added using 1536 pintool, agonist read for 110 seconds, 1 uL EC80 addition (4uM final 54-4 diluted in media), antagonist read for 110 seconds.

Chain of Mucolipin-1 (Homo sapiens) (Q9GZU1 whole entry, looked up): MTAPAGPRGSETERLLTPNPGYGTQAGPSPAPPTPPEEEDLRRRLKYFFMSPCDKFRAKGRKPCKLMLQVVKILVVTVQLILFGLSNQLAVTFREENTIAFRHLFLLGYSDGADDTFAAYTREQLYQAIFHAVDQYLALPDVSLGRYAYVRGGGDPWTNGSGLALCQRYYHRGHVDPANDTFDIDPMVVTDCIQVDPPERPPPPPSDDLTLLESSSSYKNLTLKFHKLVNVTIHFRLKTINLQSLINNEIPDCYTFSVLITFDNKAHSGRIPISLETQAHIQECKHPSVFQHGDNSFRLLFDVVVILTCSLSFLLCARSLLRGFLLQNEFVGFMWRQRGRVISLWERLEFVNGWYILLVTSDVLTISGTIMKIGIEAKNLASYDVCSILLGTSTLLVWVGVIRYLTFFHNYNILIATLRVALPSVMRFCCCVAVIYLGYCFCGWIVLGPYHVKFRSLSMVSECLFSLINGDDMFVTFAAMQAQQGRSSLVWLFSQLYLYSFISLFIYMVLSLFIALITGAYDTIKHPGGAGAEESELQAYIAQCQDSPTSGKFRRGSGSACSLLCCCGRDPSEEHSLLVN

Row | Structure (SMILES) | activation
1 | Oc1ccc(Cl)cc1C1C=C(c2ccc3c(c2)OCO3)NC(c2c(F)cccc2Cl)N1 (stereo unspecified) | 0.805%
2 | CC(C)(C)OC(=O)N(Cc1ccco1)S(=O)(=O)c1ccccc1Br | 0.62%
3 | O=C1c2ccccc2S(=O)(=O)c2cc(N3CCN(c4ccccn4)CC3)ccc21 | -0.448%
4 | COc1ccc(Cl)cc1NC(=O)c1sc2nc3c(cc2c1N)CN(C)CC3 | 1.12%
5 | CCCS(=O)(=O)Nc1cccc(-c2cn3ccsc3n2)c1 | -0.225%
6 | CCOc1n[nH]c(-c2ccccc2)n1 | 0%
7 | O=C1COc2ccc(-c3csc(-c4ccc(Cl)cc4)n3)cc2N1 | -0.602%
8 | COc1ccc(-c2cc(C(=O)Nc3sc4c(c3C(N)=O)CCCC4)no2)cc1 | 0.03%
9 | CN(C)c1ccc(C=Nc2ccc(/C=C/c3ccnc4ccccc34)cc2)cc1 | 1.17%
10 | Cc1ccc(NC(=O)c2ccc(CN3CC(=O)N4CCCCC4C3=O)cc2)c(Cl)c1 (stereo unspecified) | 2.76%
11 | CN(C)c1ccc(NC(=O)CSc2nc(-c3ccco3)cc(C(F)(F)F)n2)cc1 | 0.776%
12 | CCN(CC)c1ccc(C2C(C(N)=O)=C(C)Nc3nc(SCc4ccccc4)nn32)cc1 (stereo unspecified) | -0.404%
13 | Nc1c(C(=O)c2cccs2)sc2nsc(SCCN3CCCCC3)c12 | 56.3% (active)
14 | COc1cc(NS(=O)(=O)c2cccs2)cc(OC)c1 | -1.48%
15 | Cc1nc(N2CCN(c3ccccn3)CC2)c2c(C)c(C(=O)Nc3ccc(F)c(Cl)c3)sc2n1 | -0.23%
16 | NC(=O)Nc1ccc(/C=C/c2ccnc3ccccc23)cc1 | -0.0317%
17 | O=C1O/C(=C\c2ccc(O)cc2)C(O)=C1c1ccc(O)cc1 | -0.353%
18 | COc1cc(OC)c(OC)cc1/C=C1\C=Cc2ccccc21 | -0.666%
19 | OC(CBr)C[n+]1cccc2cc(Br)ccc21 (stereo unspecified) | 1.14%
20 | Cc1cccc(N2CCN(C(c3ccc(N(C)C)cc3)c3nnnn3C(C)(C)C)CC2)c1C (stereo unspecified) | -0.374%
21 | CCOC(=O)c1c(NC(=O)c2ccc(S(=O)(=O)N3CCCC(C)C3)cc2)sc2c1CCN(C(C)C)C2 (stereo unspecified) | 0.257%
22 | CN(CCC#N)c1ccc(C=O)cc1 | -0.222%
23 | CCOc1ccc(NC(=O)c2cnn(-c3ccccc3)c2-n2cccc2)cc1 | -0.36%

Row | Structure (SMILES) | activation
24 | O=C(c1ccc2c(c1)N(Cc1ccccc1F)C(=O)c1ccccc1S2(=O)=O)N1CCOCC1 | -0.566%
25 | Cc1c(CCO)sc[n+]1CC(=O)c1ccc2ccccc2c1 | -0.38%
26 | CCOC(=O)N1CCC(NC(=O)c2cnn(-c3cccc(C)c3)c2C2CCN(C(=O)OC(C)(C)C)CC2)CC1 | 0.0606%
27 | CN(N=O)c1ccc(C=C2c3ccccc3-c3ccccc32)cc1 | -0.127%
28 | COc1ccc(CNc2nc(-c3ccc(Cl)cc3)nn2S(=O)(=O)c2ccc(C)cc2)cc1 | 3.68%
29 | Cc1cccc(-n2ncc(C(=O)N3CCC(C)CC3)c2C2CCN(C(=O)OC(C)(C)C)CC2)c1 | 0.455%
30 | O=C(NC1CC(=O)N(c2ccc(F)cc2)C1)c1cccs1 (stereo unspecified) | -0.226%
31 | C/C(=N\NC(N)=S)c1ccncc1 | 0%
32 | COc1ccccc1N1CCN(c2ncnc3onc(-c4ccc(F)cc4)c23)CC1 | 0.772%
33 | CCc1ccc(CNCc2c(C(=O)O)n(Cc3ccc(F)cc3Cl)c3cc(OC)ccc23)cc1 | 0.807%
34 | COc1ccc(Br)cc1C1C2C=CCC(C)C2C(=O)N1Cc1ccccc1 (stereo unspecified) | 1.3%
35 | Cc1cccc(CN2Cc3cccc4c3[C@H](C=CC4)CC2=S)c1 | -0.678%
36 | CCCCOc1ccc(C(=O)NO)cc1 | -0.809%
37 | CN1CCN(/[N+]([O-])=N/Oc2ccc([N+](=O)[O-])cc2[N+](=O)[O-])CC1 | 1.19%
38 | Cc1nn(C)cc1N1C(=O)c2cccc3c(N)ccc(c23)C1=O | 66.8% (active)
39 | CC(=O)N1CCN(CC(c2ccccc2)c2ccccc2)CC1 | -0.726%
40 | CS(=O)c1ccc(/C=C2\C=Cc3ccccc32)cc1 (stereo unspecified) | -0.666%
41 | COc1ccc(C2/C=C\CN(C(=O)c3ccc(C)cc3)C(Cc3ccccc3)C(=O)N2Cc2ccc(F)cc2)cc1 (stereo unspecified) | 0.118%
42 | Oc1ccccc1CN1CCN(C(c2ccccc2)c2ccccc2)CC1 | 84.3% (active)
43 | COCC(C)NS(=O)(=O)c1ccc(N2CCCCS2(=O)=O)cc1 (stereo unspecified) | -0.459%
44 | NC(=O)c1ccc(NC(=O)COC(=O)c2c3c(nc4ccccc24)/C(=C\c2ccc4c(c2)OCO4)CCC3)cc1 | 96% (active)
45 | CCOC(=O)c1ccc(NC(=O)CC2C(=O)N(c3ccccc3)C(=O)N2Cc2cccs2)cc1 (stereo unspecified) | 0.378%
46 | CC(C)c1ccc(NC(=O)Cn2nnc(C(=O)NCCc3ccccc3)c2N)cc1 | 1.91%
